Source: PubChem BioAssay
Only some compounds are listed: those with a hit (about 21% of all), similar ones and a draw of the others.
Pf growth 48h: P. falciparum growth inhibition at 48 hours (one generation); 5.9% of 310,000 active; P. falciparum luciferase growth in erythrocytes, 48 h; Potency, µM (series often up to 28.7 µM), actives largely listed as inhibitors
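In quantitative HTS format, infected erythrocytes bearing luciferase-reporter parasites were treated for a single generation at 37 C. Luminescence after adding detection reagent served as the growth measure.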
CHX counter: counter-screen hit for Shiga toxin inhibitors, cycloheximide; AID 2314; 12% of 300,000 active; cell reporter, cycloheximide protein synthesis inhibition counterscreen; max response, %; in the data active means max response mostly above about 13%, no sharp cut-off; inactive means mostly below about 14%; further: read at 38.3 µM for the half of the compounds with a filed dose
HCMV inh: inhibitors of human cytomegalovirus; AID 1259415; 4.5% of 410,000 active; HFF cells, HCMV-luciferase reporter, 72 h; active compounds read low; activity change, negative = inhibition, % at 57.5 µM; in the data active means activity change below about -60%; inconclusive means no clear call, values can overlap the other calls; inactive means above about -39%
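HFF cells seeded 16 h at 37C, treated with compounds, infected with luciferase-reporter HCMV at MOI 1 PFU/cell; luciferase read at 72 h post infection, normalized to buffer-only and Salinomycin controls.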
Pf growth 96h: P. falciparum growth inhibition at 96 hours. P. falciparum luciferase reporter growth, 96 h. Potency, µM (top dose mostly 28.7 µM), hits mostly inhibitors. 6.9% of 320,000 active
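Readout is luminescence from an integrated firefly luciferase in P. falciparum. Red cells, 2% hematocrit and 0.05% parasitemia final, were cultured with compound through two parasite generations (96 hours) at 37 C, 5% CO2.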
Shiga toxin inh: Shiga toxin inhibition; AID 2315; inhibition, % at 38.7 µM; 9.2% of 290,000 active; Vero cells, Shiga toxin protein synthesis inhibition reporter; in the data active means inhibition mostly above about 28%, no sharp cut-off; inactive means mostly below about 43%
HCV inh: HCV inhibition. Huh7.5.1 HCVcc-Cre infection, luciferase reporter, 44 h. Potency, µM (series often up to 41.8 µM), usual class: inhibitors. 3.4% of 340,000 active
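Infectious HCV cell culture screen: compound-treated cells (1,000/well, pre-plated 4 h) are infected with HCVcc-Cre at roughly 0.5 moi and grown 44 h. Infection is quantified by luciferase signal after 15 min substrate incubation at room temperature.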
A number is an active result; 0 = inactive; ? = inconclusive; - = no result given; + = active, no number; ! = repeats disagree; [ ] = dose if it differs, or a comment. Unless noted, the call rests on the fitted dose curve; in most records, active means well fitted inhibition curve with a large enough effect; inconclusive means small, poorly fitted or top-dose-only effect, or another doubt; inactive means no such curve, though single readings can be large or run the other way.

SMILES | Pf growth 48h | CHX counter | HCMV inh | Pf growth 96h | Shiga toxin inh | HCV inh
Cc1ccc(OCc2nnc(N)s2)cc1 | 0 | 28 | 0 | ? | 27 | 0
O=C(NC1CCN(Cc2ccccc2)CC1)C1CCN(S(=O)(=O)c2cccc3nsnc23)CC1 | 0 | 0 | -62 | 0 | 0 | 0
COc1ccc(-c2sc3ccccc3c2C#Cc2cncn2C)cc1 | - | - | 0 | - | - | 3.55µM
CC(=O)c1c(C)[nH]c(C(=O)OCC(=O)Nc2ccc3c(c2)OCCO3)c1C | - | - | 0 | - | - | ?
O=c1[nH]c(CSc2nc3ccccc3s2)nc2cc(Cl)ccc12 | 0 | 0 | 0 | 0 | 0 | -
Cc1ccc(C(=O)CN(CCCC(N)=O)S(=O)(=O)c2ccc([N+](=O)[O-])cc2)cc1 | 0 | - | 0 | 0 | - | 0
O=C1NC(Cc2ccccc2)c2nc3cc(Cl)ccc3c(=O)n2-c2ncccc21 (centres undefined) | - | - | -67 | - | - | -
O=C(Nc1ccc2oc(-c3ccncc3)nc2c1)c1ccccc1F | 0 | 0 | 0 | ? | 63 | 0
COC(=O)Cc1ccc2c3ccccc3n(C)c2c1 | 0 | 25 | 0 | 0 | 0 | ?
O=C(c1ccccc1)c1ccccc1N/C=C/c1nnnn1-c1ccccc1 | ? | 0 | ? | ? | 0 | 6.31µM
CCCC(C)NC(=S)NC(=O)c1cc(S(=O)(=O)N2CCOCC2)ccc1C (centres undefined) | ? | 0 | -70.3 | ? | 0 | ?
Cc1ccc(C(=O)Nn2cnnc2)cc1S(=O)(=O)N1CCOCC1 | 0 | 0 | 0 | 0 | 0 | 0
CC(=O)c1cc2c(=O)c3cc(C)ccc3oc2nc1C | 0 | 30 | 0 | 0 | 121 | 0
COc1ccc(Cc2cnc(N)nc2N)cc1OC | 2.4µM | - | 0 | 3.8µM | - | -
Cc1ccc2c(c1)cc(C(=O)NCc1ccccc1)n2C | 0 | 0 | -71 | 0 | 0 | 0
CSc1cccc(NC(=O)N2CCCC(CNS(=O)(=O)Cc3ccccc3)C2)c1 (centres undefined) | 0 | 0 | 0 | 9.28µM | 0 | 0
CC(C)CNS(=O)(=O)c1ccc(CCC(=O)Nc2ccc3c(c2)OCO3)cc1 | 0 | 0 | 0 | 4.1µM | 0 | 0
O=C(c1ccc2c(c1)OCCO2)C1CCN(C(=O)c2ccc(F)cc2)CC1 | ? | 0 | 0 | 0 | 0 | ?
Cc1c(C(=O)Nc2cc(S(=O)(=O)N3CCOCC3)ccc2N2CCOCC2)oc2ccccc12 | 10µM | 0 | 0 | ? | 0 | 0
O=C(O)CCC(=O)N1CN2CN(C(=O)CCC(=O)O)CC([N+](=O)[O-])(C2)C1 | 0 | 0 | 0 | 0 | 0 | 0
COCc1cc(C)nc2sc3c(c12)NC(c1ccccc1C(=O)O)N(c1ccc(OC)cc1)C3=O (centres undefined) | - | - | 0 | - | - | -
O=C(O)CCS(=O)(=O)c1ccccc1Cl | 0 | 0 | 0 | 0 | 0 | 0
COc1cc(-c2nnc(SCCOc3ccc(Cl)cc3)o2)cc(OC)c1OC | - | - | 0 | - | - | -
COc1ccc(N2Cc3ccccc3C2=O)cc1 | 0 | 35 | 0 | 2.9µM | - | 0
Cc1ccc(C)c(OCc2nc3ccccc3n2C)c1 | - | - | 0 | - | - | -
SMILES | Pf growth 48h | CHX counter | HCMV inh | Pf growth 96h | Shiga toxin inh | HCV inh
CCOC(=O)c1oc2c(c1C)/C(=N/O)CCC2 | 0 | 41 | 0 | 0 | 66 | 0
O=C(COc1ccccc1-c1ccccc1)N/N=C/c1ccncc1 | ? | 0 | 0 | ? | 0 | ?
Cc1ccc(-c2cccc(NC(=O)C3C(C(=O)O)[C@@H]4C=C[C@H]3C4)c2)o1 (some centres undefined) | 0 | 0 | 0 | 0 | 33 | 0
COC(=O)C1CCN(C(=O)CCCOc2ccccc2)CC1 | 0 | 20 | 0 | 0 | 42 | 0
CC(C)c1cc(C(=O)NC2CCCCC2)no1 | 0 | 35.4 | 0 | 0 | 10.7 | 0
O=C(Nc1ccc(C(=O)N2CCCCC2)cc1)c1ccccc1Cl | 0 | 0 | 0 | ? | 0 | 0
CCOC(=O)c1ccc(Cl)c(S(=O)(=O)N2CCCC2)c1 | ? | 0 | 0 | 0 | 0 | 0
CC(=O)N1CCN(C(=O)CCCNC(=O)c2ccc(Cl)cc2)CC1 | - | - | 0 | - | - | 0
Cc1ccc(C)c(Nc2ccc(C(=O)NCCc3ccccc3)cn2)c1 | ? | 22 | ? | 0 | 0 | 0
CN(C)c1nccc(Nc2ccccc2)c1C#N | 0 | 0 | 0 | 0 | 0 | 0
CCc1ccc(-n2c(=O)c3c4c(sc3n(Cc3ccccc3C#N)c2=O)CCC4)cc1 | - | - | 0 | - | - | -
CC(C)Cc1nnc(NC(=O)Nc2ccccc2)s1 | 0 | 46 | 0 | 0 | 57 | 0
COC(=O)c1ccc2nc(NC(=O)C3CC3)sc2c1 | 0 | 49.1 | 0 | 0 | 155.2 | ?
CC(C)c1ccc(C2C3=C(CC(C)(C)CC3=O)NC3=C2C(=O)c2ccccc23)cc1 (centres undefined) | 9.3µM | 0 | -72 | 6.6µM | 0 | 11µM
Fc1ccccc1Cn1cc(C(=S)N2CCOCC2)c2ccccc21 | 0 | 0 | 0 | 0 | 0 | 0
CCOC(=O)N1CCC(NC(=O)c2ccc3c(c2)N(Cc2cccc(C)c2)C(=O)c2ccccc2S3(=O)=O)CC1 | - | - | 0 | - | - | -
O=[N+]([O-])c1ccccc1S(=O)(=O)N1CCCC(C(F)(F)F)C1 (centres undefined) | 0 | 0 | 0 | 0.83µM | 0 | 0
CN1/C(=C\C(=O)COC(=O)c2ccc(O)c(O)c2)C(C)(C)c2ccccc21 | 0 | 0 | -79 | 0 | 0 | ?
O=C(NNC(=O)C1CCN(S(=O)(=O)c2ccc(Cl)cc2)CC1)c1ccccc1O | 0 | - | 0 | 0 | - | ?
c1ccc2c(-c3cnc4cccnn34)cncc2c1 | - | - | 0 | - | - | -
COc1ccc2[nH]c3c(c2c1)CCN1C(=O)C(CC(=O)NCCCn2ccnc2)C[C@H](C(=O)N2CCOCC2)[C@@]31C (some centres undefined) | - | - | 0 | - | - | 0
CCc1ccccc1NC(=O)CCc1nc(-c2cccs2)no1 | 0 | 0 | 0 | ? | 48 | 0
Cc1occc1C(=O)Nc1sccc1C(N)=O | 0 | 38.1 | 0 | 0 | 0 | 0
CCc1noc(C)c1C(=O)Nc1nc(-c2ccc(OC)c(OC)c2)cs1 | ? | - | 0 | 10µM | - | ?
CC(C)CC1NC(=O)N(Cc2nc3ccccc3s2)C1=O (centres undefined) | 0 | 0 | 0 | 0 | 0 | 0
SMILES | Pf growth 48h | CHX counter | HCMV inh | Pf growth 96h | Shiga toxin inh | HCV inh
Cc1ccc(C(=O)N/N=C\c2ccncc2)s1 | 0 | 40 | 0 | ? | 53 | 0
COc1ccc(Cl)cc1NC(=O)Cn1nnc2sc(-c3ccccc3)cc2c1=O | - | - | 0 | - | - | -
CC(=O)c1ccc(NC(=O)COc2ccccc2C(=O)Nc2ccc(C)cn2)cc1 | 0 | 0 | 0 | 0 | 0 | 0
Cc1ccc(-c2cc(C(=O)NCc3cccs3)no2)cc1 | 0 | 9.1 | 0 | 0 | 0 | 0
O=C(NCCc1ccc(F)cc1)c1cccs1 | 0 | 26.5 | 0 | ? | 91.4 | 0
COc1cc(C(=O)NCc2ccc3c(c2)CCN3C(=O)c2ccc(Cl)cc2)cc(OC)c1OC | - | - | 0 | - | - | -
N=c1n(CCN2CCCC2)c2ccccc2n1CC(O)c1ccco1 (centres undefined) | ? | 0 | 0 | 0 | 0 | ?
O=C(NC1CC2CCC1C2)c1ccco1 (centres undefined) | ? | 0 | 0 | 0 | 0 | 0
COc1ccc([C@H]2C[C@@H](n3cc(-c4ccc(F)cc4)nn3)[C@H](O)CN2C(=O)c2cccs2)cc1 | - | - | 0 | - | - | -
